# In the supplement of paper PMC4466140:
# What was measured:
# Test in all cases: SPOT peptide array binding signal intensity (averaged, normalized) (arbitrary units (background-subtracted, floor 0; scale differs between SH3 domains)); higher = stronger binding of the SH3 domain to the peptide
# AgAbp1 = biological target: AgAbp1
# How it was run: (§1)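 The binding signal is the normalized, background-subtracted spot intensity averaged over replicates; its arbitrary units differ between domains. It was obtained by incubating 10 μg/ml GST-fused SH3 domains from four yeast species overnight at 4°C in TBS-based blocking buffer on cellulose membranes with synthetic 15-mer peptides, cysteines replaced by serines, then detecting with anti-GST antibody, HRP anti-mouse secondary and luminol.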
# AgBbc1 = biological target: AgBbc1
# How it was run: as §1
# AgBem1-D1 = biological target: AgBem1-D1
# How it was run: as §1
# AgBzz1-D1 = biological target: AgBzz1-D1
# How it was run: as §1
# AgBzz1-D2 = biological target: AgBzz1-D2
# How it was run: as §1
# AgCyk3 = biological target: AgCyk3
# How it was run: as §1
# AgFus1 = biological target: AgFus1
# How it was run: as §1
# AgHof1 = biological target: AgHof1
# How it was run: as §1
# AgHse1 = biological target: AgHse1
# How it was run: as §1
# AgLsb1 = biological target: AgLsb1
# How it was run: as §1
# AgLsb4 = biological target: AgLsb4
# How it was run: as §1
# AgMyo5 = biological target: AgMyo5
# How it was run: as §1
# AgNbp2 = biological target: AgNbp2
# How it was run: as §1
# AgRvs167 = biological target: AgRvs167
# How it was run: as §1
# AgSho1 = biological target: AgSho1
# How it was run: as §1
# AgSla1-D1-D2 = biological target: AgSla1-D1-D2
# How it was run: as §1
# AgSla1-D3 = biological target: AgSla1-D3
# How it was run: as §1
# CaAbp1-D1 = biological target: CaAbp1-D1
# How it was run: as §1
# CaAbp1-D2 = biological target: CaAbp1-D2
# How it was run: as §1
# CaBbc1 = biological target: CaBbc1
# How it was run: as §1
# CaBem1-D1 = biological target: CaBem1-D1
# How it was run: as §1
# CaBzz1-D1 = biological target: CaBzz1-D1
# How it was run: as §1
# CaBzz1-D2 = biological target: CaBzz1-D2
# How it was run: as §1
# CaCyk3 = biological target: CaCyk3
# How it was run: as §1
# CaFus1 = biological target: CaFus1
# How it was run: as §1
# CaHof1 = biological target: CaHof1
# How it was run: as §1
# CaHse1 = biological target: CaHse1
# How it was run: as §1
# CaLsb1 = biological target: CaLsb1
# How it was run: as §1
# CaLsb4 = biological target: CaLsb4
# How it was run: as §1
# CaMyo5 = biological target: CaMyo5
# How it was run: as §1
# CaNbp2 = biological target: CaNbp2
# How it was run: as §1
# CaRvs167 = biological target: CaRvs167
# How it was run: as §1
# CaRvs167-3 = biological target: CaRvs167-3
# How it was run: as §1
# CaSho1 = biological target: CaSho1
# How it was run: as §1
# CaSla1-D1-D2 = biological target: CaSla1-D1-D2
# How it was run: as §1
# CaSla1-D3 = biological target: CaSla1-D3
# How it was run: as §1
# ScAbp1 = biological target: ScAbp1
# How it was run: as §1
# ScBbc1 = biological target: ScBbc1
# How it was run: as §1
# ScBem1-D1 = biological target: ScBem1-D1
# How it was run: as §1
# ScBzz1-D1 = biological target: ScBzz1-D1
# How it was run: as §1
# ScBzz1-D2 = biological target: ScBzz1-D2
# How it was run: as §1
# ScCyk3 = biological target: ScCyk3
# How it was run: as §1
# ScFus1 = biological target: ScFus1
# How it was run: as §1
# ScHof1 = biological target: ScHof1
# How it was run: as §1
# ScHse1 = biological target: ScHse1
# How it was run: as §1
# ScLsb1 = biological target: ScLsb1
# How it was run: as §1
# ScLsb2 = biological target: ScLsb2
# How it was run: as §1
# ScLsb3 = biological target: ScLsb3
# How it was run: as §1
# ScLsb4 = biological target: ScLsb4
# How it was run: as §1
# ScMyo3 = biological target: ScMyo3
# How it was run: as §1
# ScMyo5 = biological target: ScMyo5
# How it was run: as §1
# ScNbp2 = biological target: ScNbp2
# How it was run: as §1
# ScPex13 = biological target: ScPex13
# How it was run: as §1
# ScRvs167 = biological target: ScRvs167
# How it was run: as §1
# ScSho1 = biological target: ScSho1
# How it was run: as §1
# ScSla1-D1-D2 = biological target: ScSla1-D1-D2
# How it was run: as §1
# ScSla1-D3 = biological target: ScSla1-D3
# How it was run: as §1
# SpAbp1-D1 = biological target: SpAbp1-D1
# How it was run: as §1
# SpBbc1 = biological target: SpBbc1
# How it was run: as §1
# SpBzz1-D1 = biological target: SpBzz1-D1
# How it was run: as §1
# SpBzz1-D2 = biological target: SpBzz1-D2
# How it was run: as §1
# SpCyk3 = biological target: SpCyk3
# How it was run: as §1
# SpHof1 = biological target: SpHof1
# How it was run: as §1
# SpHof1-2 = biological target: SpHof1-2
# How it was run: as §1
# SpHof1-3 = biological target: SpHof1-3
# How it was run: as §1
# SpHse1 = biological target: SpHse1
# How it was run: as §1
# SpLsb1 = biological target: SpLsb1
# How it was run: as §1
# SpLsb4 = biological target: SpLsb4
# How it was run: as §1
# SpMyo1 = biological target: SpMyo1
# How it was run: as §1
# SpNbp2 = biological target: SpNbp2
# How it was run: as §1
# SpPex13 = biological target: SpPex13
# How it was run: as §1
# SpRvs167 = biological target: SpRvs167
# How it was run: as §1
# SpSla1-D1-D2 = biological target: SpSla1-D1-D2
# How it was run: as §1
# SpSla1-D3 = biological target: SpSla1-D3
# How it was run: as §1
binder,measurement,setting,value
TPTSGPPLLPPRNTM,SPOT peptide array binding signal intensity,AgAbp1,≤ 0
same,SPOT peptide array binding signal intensity,AgBbc1,128
same,SPOT peptide array binding signal intensity,AgBem1-D1,≤ 0
same,SPOT peptide array binding signal intensity,AgBzz1-D1,15
same,SPOT peptide array binding signal intensity,AgBzz1-D2,≤ 0
same,SPOT peptide array binding signal intensity,AgCyk3,6
same,SPOT peptide array binding signal intensity,AgFus1,≤ 0
same,SPOT peptide array binding signal intensity,AgHof1,21.2
same,SPOT peptide array binding signal intensity,AgHse1,65.5
same,SPOT peptide array binding signal intensity,AgLsb1,778
same,SPOT peptide array binding signal intensity,AgLsb4,5100
same,SPOT peptide array binding signal intensity,AgMyo5,124
same,SPOT peptide array binding signal intensity,AgNbp2,≤ 0
same,SPOT peptide array binding signal intensity,AgRvs167,801
same,SPOT peptide array binding signal intensity,AgSho1,≤ 0
same,SPOT peptide array binding signal intensity,AgSla1-D1-D2,≤ 0
same,SPOT peptide array binding signal intensity,AgSla1-D3,0.5
same,SPOT peptide array binding signal intensity,CaAbp1-D1,≤ 0
same,SPOT peptide array binding signal intensity,CaAbp1-D2,≤ 0
same,SPOT peptide array binding signal intensity,CaBbc1,153
same,SPOT peptide array binding signal intensity,CaBem1-D1,0.5
same,SPOT peptide array binding signal intensity,CaBzz1-D1,91
same,SPOT peptide array binding signal intensity,CaBzz1-D2,33.5
same,SPOT peptide array binding signal intensity,CaCyk3,1
same,SPOT peptide array binding signal intensity,CaFus1,25
same,SPOT peptide array binding signal intensity,CaHof1,4.75
same,SPOT peptide array binding signal intensity,CaHse1,100
same,SPOT peptide array binding signal intensity,CaLsb1,5.5
same,SPOT peptide array binding signal intensity,CaLsb4,5320
same,SPOT peptide array binding signal intensity,CaMyo5,36.8
SAPDIPPRSPNRNAH,SPOT peptide array binding signal intensity,AgAbp1,≤ 0
same,SPOT peptide array binding signal intensity,AgBbc1,498
same,SPOT peptide array binding signal intensity,AgBem1-D1,≤ 0
same,SPOT peptide array binding signal intensity,AgBzz1-D1,34.5
same,SPOT peptide array binding signal intensity,AgBzz1-D2,≤ 0
same,SPOT peptide array binding signal intensity,AgCyk3,≤ 0
same,SPOT peptide array binding signal intensity,AgFus1,≤ 0
same,SPOT peptide array binding signal intensity,AgHof1,≤ 0
same,SPOT peptide array binding signal intensity,AgHse1,≤ 0
same,SPOT peptide array binding signal intensity,AgLsb1,324
same,SPOT peptide array binding signal intensity,AgLsb4,328
same,SPOT peptide array binding signal intensity,AgMyo5,≤ 0
same,SPOT peptide array binding signal intensity,AgNbp2,3.5
same,SPOT peptide array binding signal intensity,AgRvs167,36.3
same,SPOT peptide array binding signal intensity,AgSho1,≤ 0
same,SPOT peptide array binding signal intensity,AgSla1-D1-D2,≤ 0
same,SPOT peptide array binding signal intensity,AgSla1-D3,≤ 0
same,SPOT peptide array binding signal intensity,CaAbp1-D1,≤ 0
same,SPOT peptide array binding signal intensity,CaAbp1-D2,4.5
same,SPOT peptide array binding signal intensity,CaBbc1,575
same,SPOT peptide array binding signal intensity,CaBem1-D1,1
same,SPOT peptide array binding signal intensity,CaBzz1-D1,85
same,SPOT peptide array binding signal intensity,CaBzz1-D2,≤ 0
same,SPOT peptide array binding signal intensity,CaCyk3,3
same,SPOT peptide array binding signal intensity,CaFus1,≤ 0
same,SPOT peptide array binding signal intensity,CaHof1,≤ 0
same,SPOT peptide array binding signal intensity,CaHse1,9.75
same,SPOT peptide array binding signal intensity,CaLsb1,0.25
same,SPOT peptide array binding signal intensity,CaLsb4,4890
same,SPOT peptide array binding signal intensity,CaMyo5,≤ 0
same,SPOT peptide array binding signal intensity,CaNbp2,≤ 0
same,SPOT peptide array binding signal intensity,CaRvs167,321
same,SPOT peptide array binding signal intensity,CaRvs167-3,1
same,SPOT peptide array binding signal intensity,CaSho1,≤ 0
same,SPOT peptide array binding signal intensity,CaSla1-D1-D2,290
same,SPOT peptide array binding signal intensity,CaSla1-D3,≤ 0
same,SPOT peptide array binding signal intensity,ScAbp1,4.5
same,SPOT peptide array binding signal intensity,ScBbc1,35.8
same,SPOT peptide array binding signal intensity,ScBem1-D1,≤ 0
same,SPOT peptide array binding signal intensity,ScBzz1-D1,≤ 0
same,SPOT peptide array binding signal intensity,ScBzz1-D2,≤ 0
same,SPOT peptide array binding signal intensity,ScCyk3,≤ 0
same,SPOT peptide array binding signal intensity,ScFus1,≤ 0
same,SPOT peptide array binding signal intensity,ScHof1,≤ 0
same,SPOT peptide array binding signal intensity,ScHse1,17.5
same,SPOT peptide array binding signal intensity,ScLsb1,763
same,SPOT peptide array binding signal intensity,ScLsb2,1090
same,SPOT peptide array binding signal intensity,ScLsb3,5380
same,SPOT peptide array binding signal intensity,ScLsb4,936
same,SPOT peptide array binding signal intensity,ScMyo3,≤ 0
same,SPOT peptide array binding signal intensity,ScMyo5,≤ 0
same,SPOT peptide array binding signal intensity,ScNbp2,57
same,SPOT peptide array binding signal intensity,ScPex13,130
same,SPOT peptide array binding signal intensity,ScRvs167,1360
same,SPOT peptide array binding signal intensity,ScSho1,13.5
same,SPOT peptide array binding signal intensity,ScSla1-D1-D2,134
same,SPOT peptide array binding signal intensity,ScSla1-D3,≤ 0
same,SPOT peptide array binding signal intensity,SpAbp1-D1,≤ 0
same,SPOT peptide array binding signal intensity,SpBbc1,3.5
same,SPOT peptide array binding signal intensity,SpBzz1-D1,≤ 0
same,SPOT peptide array binding signal intensity,SpBzz1-D2,≤ 0
same,SPOT peptide array binding signal intensity,SpCyk3,≤ 0
same,SPOT peptide array binding signal intensity,SpHof1,0.75
same,SPOT peptide array binding signal intensity,SpHof1-2,≤ 0
same,SPOT peptide array binding signal intensity,SpHof1-3,1
same,SPOT peptide array binding signal intensity,SpHse1,12
same,SPOT peptide array binding signal intensity,SpLsb1,540
same,SPOT peptide array binding signal intensity,SpLsb4,6620
same,SPOT peptide array binding signal intensity,SpMyo1,≤ 0
same,SPOT peptide array binding signal intensity,SpNbp2,59.5
same,SPOT peptide array binding signal intensity,SpPex13,≤ 0
same,SPOT peptide array binding signal intensity,SpRvs167,1600
same,SPOT peptide array binding signal intensity,SpSla1-D1-D2,≤ 0
same,SPOT peptide array binding signal intensity,SpSla1-D3,≤ 0
QFDLKMPSKPIHNLK,SPOT peptide array binding signal intensity,SpBzz1-D2,≤ 0
same,SPOT peptide array binding signal intensity,SpCyk3,≤ 0
same,SPOT peptide array binding signal intensity,SpHof1,9
same,SPOT peptide array binding signal intensity,SpHof1-2,11.8
same,SPOT peptide array binding signal intensity,SpHof1-3,≤ 0
same,SPOT peptide array binding signal intensity,SpHse1,136
same,SPOT peptide array binding signal intensity,SpLsb1,≤ 0
same,SPOT peptide array binding signal intensity,SpLsb4,318
same,SPOT peptide array binding signal intensity,SpMyo1,≤ 0
same,SPOT peptide array binding signal intensity,SpNbp2,74.5
same,SPOT peptide array binding signal intensity,SpPex13,1
same,SPOT peptide array binding signal intensity,SpRvs167,≤ 0
same,SPOT peptide array binding signal intensity,SpSla1-D1-D2,5
same,SPOT peptide array binding signal intensity,SpSla1-D3,30
